Results on 57 molecules are retold here after PubChem BioAssay (Tox21).

SMILES strings stand for the structures. Inconclusive results are not listed. Values without a mark were called inactive. Activity calls are given as the source filed them. Calls follow the shape of the dose curve; as a rule, active = well fitted cell-killing curve with a large enough effect in the repeat runs; inconclusive = weak or mixed curves, or effect the other way; inactive = flat fitted curve, though single readings scatter.

The nature of assay [1]: cAMP Responsive Elements (CRE) small molecule antagonists, cell-based qHTS assay: qHTS cell viability counter screen (AID 2060913). Also: nearly all actives have a fitted effect of over 40% in size. The method in brief:
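Viability of NKH477-stimulated (0.25 uM final) CRE-bla HEK293T cells is measured by CellTiter-Glo luminescence following 3 hrs compound exposure at 37 C.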
Background: Quantitative high-throughput screening tests each substance at several concentrations.

The nature of assay [2]: cAMP Responsive Elements (CRE) small molecule agonists, cell-based qHTS assay: qHTS cell viability counter screen (AID 2060914).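 Also: viability read after 3 h of compound exposure; nearly all actives have a fitted effect of over 50% in size.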 The essentials:
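CRE-bla HEK293T cells in 10% dialyzed FBS medium were exposed to compounds for 3 h at 37C after 18 h plating. CellTiter-Glo was then added in the same wells, and luminescence was read after 30 min at room temperature.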
% is scaled to controls: 0 for no effect and ±100 for the full control effect; potency is read from the fitted curve at half-maximal effect.

On to `CC(C)(C)C(=O)C(Cl)Cl`, for which the Potency result in assay [1] and in assay [2] was “inactive” each time.

As to `O=P(O)(O)CN(CP(=O)(O)O)CP(=O)(O)O`, the Potency entry in assay [1] and in assay [2] was “inactive” throughout.

As for `Nc1ccc([N+](=O)[O-])cc1`, in assay [1], the Potency result is “inactive”. The Potency in assay [2] is 6.11 µM (active).

With `O=C(Cl)c1ccc(Cl)cc1`, the Potency entry in assay [1] and in assay [2] was “inactive” in each case.

As to `O=NN1CCCCC1`, the Potency result in assay [1] and in assay [2] was “inactive” throughout.

`CCOc1cc(OP(=S)(OC)OC)nc(CC)n1`: the Potency result in assay [1] and in assay [2] was “inactive” in each case.

With `Fc1cccc(Cl)c1CCl`, the Potency entry in assay [1] and in assay [2] was “inactive” in each case.

For `CCNCC`, the Potency entry in assay [1] and in assay [2] was “inactive” throughout.

`O=C(O)CC[N+](=O)[O-]`: the Potency entry in assay [1] and in assay [2] was “inactive” throughout.

Turning to `CC(c1ccc(O)cc1)c1ccc(O)cc1`, the Potency result in assay [1] and in assay [2] was “inactive” each time.

Take `CCCOC(=O)Cc1ccc(OCC(=O)N(CC)CC)c(OC)c1`: the Potency result in assay [1] and in assay [2] was “inactive” throughout.

`CN/C(=N\[N+](=O)[O-])NCC1CCOC1` (centres undefined): the Potency result in assay [1] and in assay [2] was “inactive” each time.

Take `O=C(O)CCCc1ccc(N(CCCl)CCCl)cc1`: the Potency entry in assay [1] and in assay [2] was “inactive” throughout.

Turning to `Cc1cc(Cl)ccc1OCC(=O)O`, the Potency entry in assay [1] and in assay [2] was “inactive” throughout.

Regarding `CN1C(=S)CN=C(c2ccccc2)c2cc(Cl)ccc21`, the Potency result in assay [1] and in assay [2] was “inactive” throughout.

Take `O=C(CCCN1CCC(n2c(=O)[nH]c3ccccc32)CC1)c1ccc(F)cc1`: the Potency result in assay [1] and in assay [2] was “inactive” each time.

In the case of `CC(O)C(=O)[O][Hg][c]1ccccc1` (centres undefined), the Potency in assay [1] and in assay [2] was 12.2 µM (active) each time.

On to `CCCCCCCCCCCCN(C)C`, for which the Potency entry in assay [1] and in assay [2] was “inactive” throughout.

On to `O=[N+]([O-])c1cc(C(F)(F)F)c(Cl)c([N+](=O)[O-])c1Nc1ncc(C(F)(F)F)cc1Cl`, for which the Potency in assay [1] is 30.6 µM (active); in assay [2], 77 µM (active).

As for `O=c1[nH]c(=O)n(Cl)c(=O)n1Cl`, the Potency entry in assay [1] and in assay [2] was “inactive” each time.

Turning to `COC(C)(C)C`, the Potency entry in assay [1] and in assay [2] was “inactive” in each case.

For the molecule `CCCCCCC#N`, the Potency result in assay [1] and in assay [2] was “inactive” throughout.

Regarding `CC(C)OC(=O)Nc1cccc(Cl)c1`, the Potency entry in assay [1] and in assay [2] was “inactive” each time.

As to `CC(C)CC(N(C)C)C1(c2ccc(Cl)cc2)CCC1` (centres undefined), the Potency result in assay [1] and in assay [2] was “inactive” each time.

`N#CCc1ccc(Cl)cc1`: the Potency entry in assay [1] and in assay [2] was “inactive” in each case.

In the case of `N#CC(CCc1ccc(Cl)cc1)(Cn1cncn1)c1ccccc1` (centres undefined), the Potency result in assay [1] and in assay [2] was “inactive” each time.

For the molecule `COc1cc(OC)nc(Oc2cccc(Oc3nc(OC)cc(OC)n3)c2C(=O)O)n1`, the Potency entry in assay [1] and in assay [2] was “inactive” in each case.

On to `COc1ccc2c(c1OC)C(=O)O[C@H]2[C@@H]1c2cc3c(cc2CCN1C)OCO3`, for which the Potency entry in assay [1] and in assay [2] was “inactive” each time.

For the molecule `Nc1ccc(Cl)cc1`, the Potency result in assay [1] and in assay [2] was “inactive” throughout.

For the molecule `N#Cc1cccnc1`, the Potency entry in assay [1] and in assay [2] was “inactive” each time.

As for `O=S(=O)(O)C(F)(F)C(F)(F)C(F)(F)C(F)(F)C(F)(F)C(F)(F)C(F)(F)C(F)(F)F`, the Potency result in assay [1] and in assay [2] was “inactive” in each case.

Consider `CC(Cc1ccccc1)N(C)Cc1ccco1` (centres undefined), for which the Potency result in assay [1] and in assay [2] was “inactive” each time.

For the molecule `Oc1cccc(Cl)c1`, the Potency entry in assay [1] and in assay [2] was “inactive” in each case.

In the case of `CC[C@H]1C[C@@H]2C[C@H]3c4[nH]c5ccc(OC)cc5c4CCN(C2)[C@@H]13`, the Potency result in assay [1] and in assay [2] was “inactive” each time.

For `CC(C=O)Cc1ccc2c(c1)OCO2` (centres undefined), the Potency entry in assay [1] and in assay [2] was “inactive” each time.

Consider `N#CN=C(N)N`, for which the Potency result in assay [1] and in assay [2] was “inactive” each time.

For the molecule `COP(=O)(OC)O/C(=C\Cl)c1cc(Cl)c(Cl)cc1Cl`, the Potency entry in assay [1] and in assay [2] was “inactive” each time.

For `O=Cc1ccc(Cl)cc1Cl`, the Potency result in assay [1] and in assay [2] was “inactive” throughout.

For the molecule `CCOP(=S)(OCC)SCCl`, the Potency result in assay [1] and in assay [2] was “inactive” each time.

On to `COP(=O)(O)OC`, for which the Potency entry in assay [1] and in assay [2] was “inactive” in each case.

As to `C=CC(=O)OCC(C)C`, the Potency entry in assay [1] and in assay [2] was “inactive” each time.

For the molecule `O=C1CCCCC1Cl` (centres undefined), the Potency entry in assay [1] and in assay [2] was “inactive” throughout.

In the case of `C=CC(C)(CCC=C(C)C)OC(=O)c1ccccc1N` (centres undefined), the Potency result in assay [1] and in assay [2] was “inactive” throughout.

As to `CCNc1nc(NC(C)(C)C)nc(SC)n1`, the Potency result in assay [1] and in assay [2] was “inactive” throughout.

In the case of `CN(C)c1ccc(N)cc1`, the Potency result in assay [1] and in assay [2] was “inactive” throughout.

Take `Cc1ccc2nc3sc(=O)sc3nc2c1`: the viability change, negative = cytotoxic in assay [1] was 10.1% [at 18.9 µM]. Moreover, in assay [2], the activity change, negative = cytotoxicity was -6.15% [at 18.9 µM].

In the case of `Cc1ccc(S(=O)(=O)N[C@@H](CCCCN)C(=O)CCl)cc1`, the Potency entry in assay [1] and in assay [2] was “inactive” each time.

As to `C=C(C)[C@@H]1CC=C(C=O)CC1`, the Potency result in assay [1] and in assay [2] was “inactive” throughout.

For the molecule `CN(C)C1CCCCC1`, the Potency entry in assay [1] and in assay [2] was “inactive” each time.

In the case of `CCC(C)(CC)c1cc(NC(=O)c2c(OC)cccc2OC)on1`, the Potency entry in assay [1] and in assay [2] was “inactive” each time.

`Cc1cc2c3c(c1)C(c1ccccc1)=N[C@@H](NC(=O)c1ccncc1)C(=O)N3CC2`: the Potency entry in assay [1] and in assay [2] was “inactive” in each case.

Turning to `CCC(C)(C#N)N=NC(C)(C#N)CC` (centres undefined), the Potency result in assay [1] and in assay [2] was “inactive” each time.

For `CC(C)(CCl)C(=O)Cl`, the Potency result in assay [1] and in assay [2] was “inactive” throughout.

For the molecule `CCCCNC(=O)n1c(NC(=O)OC)nc2ccccc21`, the Potency entry in assay [1] and in assay [2] was “inactive” in each case.

As to `Clc1ccc(C(Cl)(Cl)Cl)cc1`, the Potency result in assay [1] and in assay [2] was “inactive” each time.

With `Cc1ccc(N)cc1Cl`, the Potency result in assay [1] and in assay [2] was “inactive” each time.

As to `CCCn1cc[n+](C)c1`, the Potency entry in assay [1] and in assay [2] was “inactive” each time.
